Results from PubChem BioAssay AID1159580 (chemical genetic matrix, 2015).
Among all 5,500 compounds or so, about 2,000 (36%) were called active. About 18% were inconclusive and are not listed. Cut-off read from the data, not from the text of the source: active = normalized growth mostly below about 0.91 (no sharp cut-off); inconclusive = no clear call, values can overlap the other calls; inactive = mostly above about 0.92. The list shows a part of the results.

Test: chemical genetic growth profiling, strain panel (AID 1159580);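 note: tested at 20 µM; growth read once vehicle control cultures reached saturation at 30 °C; 1 = growth at the plate median or of vehicle wells; lower values mean less growth of the strain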
Settings: growth OD

Measured: normalized growth

COc1ccc(-c2cc(=O)c3c(O)cc(O[C@@H]4O[C@H](CO[C@H]5O[C@H](C)[C@@H](O)[C@H](O)[C@@H]5O)[C@@H](O)[C@H](O)[C@H]4O)cc3o2)cc1O
inactive: S. cerevisiae deletion strains, locus YKL009W, strain mrt4, stronger effect = lower value 0.981 | S. cerevisiae deletion strains, locus YKL068W, stronger effect = lower value 0.973 | S. cerevisiae deletion strains, locus YKL085W, strain MDH1 (second series), stronger effect = lower value 0.991 | S. cerevisiae deletion strains, locus YKL085W, strain MDH1, stronger effect = lower value 0.991 | S. cerevisiae deletion strains, locus YKL160W, strain elf1, stronger effect = lower value 1 | S. cerevisiae deletion strains, locus YKL190W, strain CNB1, stronger effect = lower value 0.994 | S. cerevisiae deletion strains, locus YKR001C, strain vps1, stronger effect = lower value 1.02 | S. cerevisiae deletion strains, locus YKR026C, strain gcn3, stronger effect = lower value 1.01 | S. cerevisiae deletion strains, locus YKR091W, strain srl3, stronger effect = lower value 1.02 | S. cerevisiae deletion strains, locus YLL001W, strain dnm1, stronger effect = lower value 1 | S. cerevisiae deletion strains, locus YLL026W, stronger effect = lower value 1.01 | S. cerevisiae deletion strains, locus YLL041C, strain sdh2, stronger effect = lower value 1.01 | S. cerevisiae deletion strains, locus YLR027C, strain aat2, stronger effect = lower value 1.01 | S. cerevisiae deletion strains, locus YLR039C, strain RIC1, stronger effect = lower value 0.954 | S. cerevisiae deletion strains, locus YLR058C, strain SHM2, stronger effect = lower value 0.986 | S. cerevisiae deletion strains, locus YLR102C, strain apc9, stronger effect = lower value 0.996 | S. cerevisiae deletion strains, locus YLR113W, strain HOG1, stronger effect = lower value 1.03 | S. cerevisiae deletion strains, locus YLR221C, strain rsa3, stronger effect = lower value 1.01 | S. cerevisiae deletion strains, locus YLR258W, strain gsy2, stronger effect = lower value 1.03 | S. cerevisiae deletion strains, locus YLR262C, strain YPT6 (second series), stronger effect = lower value 1.03 | S. cerevisiae deletion strains, locus YLR262C, strain YPT6, stronger effect = lower value 0.949 | S. cerevisiae deletion strains, locus YLR268W, strain sec22, stronger effect = lower value 1 | S. cerevisiae deletion strains, locus YLR320W, strain mms22, stronger effect = lower value 1.03 | S. cerevisiae deletion strains, locus YLR330W, strain CHS5, stronger effect = lower value 0.981 | S. cerevisiae deletion strains, locus YLR342W, strain FKS1 (second series), stronger effect = lower value 1.01 | S. cerevisiae deletion strains, locus YLR342W, strain FKS1, stronger effect = lower value 1.03 | S. cerevisiae deletion strains, locus YLR357W, strain rsc2, stronger effect = lower value 1.03 | S. cerevisiae deletion strains, locus YLR370C, strain arc18, stronger effect = lower value 1.01 | S. cerevisiae deletion strains, locus YLR371W, strain rom2, stronger effect = lower value 0.999 | S. cerevisiae deletion strains, locus YLR384C, strain iki3, stronger effect = lower value 1.03 | S. cerevisiae deletion strains, locus YLR418C, strain cdc73, stronger effect = lower value 0.979 | S. cerevisiae deletion strains, locus YML016C, strain PPZ1, stronger effect = lower value 0.994 | S. cerevisiae deletion strains, locus YML032C, strain rad52, stronger effect = lower value 1.02 | S. cerevisiae deletion strains, locus YML120C, strain ndi1, stronger effect = lower value 1.01 | S. cerevisiae deletion strains, locus YML124C, strain tub3, stronger effect = lower value 1 | S. cerevisiae deletion strains, locus YMR058W, strain fet3, stronger effect = lower value 1.01 | S. cerevisiae deletion strains, locus YMR078C, strain ctf18, stronger effect = lower value 0.993 | S. cerevisiae deletion strains, locus YMR125W, strain sto1, stronger effect = lower value 1.03 | S. cerevisiae deletion strains, locus YMR129W, stronger effect = lower value 1 | S. cerevisiae deletion strains, locus YMR205C, strain PFK2, stronger effect = lower value 1.03 | S. cerevisiae deletion strains, locus YMR223W, strain ubp8, stronger effect = lower value 0.989 | S. cerevisiae deletion strains, locus YMR231W, strain pep5, stronger effect = lower value 1.02 | S. cerevisiae deletion strains, locus YMR307W, strain GAS1, stronger effect = lower value 1.07 | S. cerevisiae deletion strains, locus YNL067W, strain RPL9B, stronger effect = lower value 1.04 | S. cerevisiae deletion strains, locus YNL071W, strain lat1, stronger effect = lower value 1.03 | S. cerevisiae deletion strains, locus YNL128W, strain TEP1, stronger effect = lower value 1.01 | S. cerevisiae deletion strains, locus YNL183C, strain NPR1, stronger effect = lower value 0.989 | S. cerevisiae deletion strains, locus YNL209W, strain ssb2, stronger effect = lower value 1.01 | S. cerevisiae deletion strains, locus YNL233W, strain BNI4, stronger effect = lower value 1.01 | S. cerevisiae deletion strains, locus YNL248C, strain rpa49, stronger effect = lower value 1 | S. cerevisiae deletion strains, locus YNL250W, strain rad50, stronger effect = lower value 1 | S. cerevisiae deletion strains, locus YNL271C, strain bni1, stronger effect = lower value 0.999 | S. cerevisiae deletion strains, locus YNL298W, strain CLA4, stronger effect = lower value 0.985 | S. cerevisiae deletion strains, locus YNL307C, strain MCK1, stronger effect = lower value 1 | S. cerevisiae deletion strains, locus YNL322C, strain KRE1 (second series), stronger effect = lower value 1.02 | S. cerevisiae deletion strains, locus YNL322C, strain KRE1, stronger effect = lower value 1 | S. cerevisiae deletion strains, locus YNR049C, strain mso1, stronger effect = lower value 1.01 | S. cerevisiae deletion strains, locus YNR052C, strain pop2, stronger effect = lower value 1 | S. cerevisiae deletion strains, locus YOL006C, strain TOP1, stronger effect = lower value 1.08 | S. cerevisiae deletion strains, locus YOL012C, strain htz1 1.47 | S. cerevisiae deletion strains, locus YOL147C, strain pex11, stronger effect = lower value 0.974 | S. cerevisiae deletion strains, locus YOR001W, strain rrp6, stronger effect = lower value 1.03 | S. cerevisiae deletion strains, locus YOR061W, strain CKA2, stronger effect = lower value 0.993 | S. cerevisiae deletion strains, locus YOR069W, strain VPS5, stronger effect = lower value 0.987 | S. cerevisiae deletion strains, locus YOR070C, strain gyp1, stronger effect = lower value 1.02 | S. cerevisiae deletion strains, locus YOR080W, strain dia2, stronger effect = lower value 1.03 | S. cerevisiae deletion strains, locus YOR083W, strain WHI5, stronger effect = lower value 0.992 | S. cerevisiae deletion strains, locus YOR106W, strain vam3, stronger effect = lower value 0.983 | S. cerevisiae deletion strains, locus YOR136W, strain idh2, stronger effect = lower value 1.01 | S. cerevisiae deletion strains, locus YOR144C, strain elg1, stronger effect = lower value 1 | S. cerevisiae deletion strains, locus YOR184W, strain ser1, stronger effect = lower value 1.01 | S. cerevisiae deletion strains, locus YOR231W, strain MKK1, stronger effect = lower value 1 | S. cerevisiae deletion strains, locus YOR265W, strain rbl2, stronger effect = lower value 1.02 | S. cerevisiae deletion strains, locus YOR270C, strain vph1, stronger effect = lower value 0.983 | S. cerevisiae deletion strains, locus YOR290C, strain snf2, stronger effect = lower value 1.02 | S. cerevisiae deletion strains, locus YOR316C, strain cot1, stronger effect = lower value 0.997 | S. cerevisiae deletion strains, locus YPL051W, strain arl3, stronger effect = lower value 1.01 | S. cerevisiae deletion strains, locus YPL055C, strain LGE1, stronger effect = lower value 1.07 | S. cerevisiae deletion strains, locus YPL078C, strain atp4, stronger effect = lower value 0.998 | S. cerevisiae deletion strains, locus YPL106C, strain sse1, stronger effect = lower value 1.05 | S. cerevisiae deletion strains, locus YPL240C, strain hsp82, stronger effect = lower value 1.03 | S. cerevisiae deletion strains, locus YPL241C, strain CIN2, stronger effect = lower value 0.986 | S. cerevisiae deletion strains, locus YPL256C, strain CLN2, stronger effect = lower value 0.987 | S. cerevisiae deletion strains, locus YPR119W, strain clb2, stronger effect = lower value 1 | S. cerevisiae deletion strains, locus YPR141C, strain kar3, stronger effect = lower value 0.972 | S. cerevisiae deletion strains, locus YPR163C, strain tif3, stronger effect = lower value 0.992 | S. cerevisiae deletion strains, locus YPR167C, strain met16, stronger effect = lower value 1.01 | S. cerevisiae deletion strains, strain wtn01, stronger effect = lower value 0.997 | S. cerevisiae strains, strain wild type, stronger effect = lower value 1
